Patent US6124449, “High affinity TGFβ nucleic acid ligands and inhibitors” (NeXstar Pharmaceuticals, Inc.)

Legend:
KGF (hKGF) = target: T1, KGF (hKGF) (Homo sapiens, UniProt P21781 P21781:32-194); experiment: filter; similar to random RNA; conditions: label: 5'-biotin for BIAcore specificity; proposed double pseudoknot; ssRNA; 2'-F C and U
T1 sequence: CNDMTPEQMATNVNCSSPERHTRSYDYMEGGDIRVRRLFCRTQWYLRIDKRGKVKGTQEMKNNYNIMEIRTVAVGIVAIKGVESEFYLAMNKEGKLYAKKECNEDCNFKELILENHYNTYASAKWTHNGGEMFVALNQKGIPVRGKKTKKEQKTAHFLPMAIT

VEGF (hVEGF) = VEGF (hVEGF) (Homo sapiens, UniProt P15692-4 P15692-4:27-191); experiment: filter; similar to random RNA; conditions: chain copies: 2; label: 5'-biotin for BIAcore specificity; proposed double pseudoknot; ssRNA; 2'-F C and U
TGF-beta2 = target: T2, TGF-beta2 (Homo sapiens, UniProt P61812 P61812:303-414); experiment: filter; similar to random RNA by filter; conditions: chain copies: 2; label: 5'-biotin for BIAcore specificity; proposed double pseudoknot; ssRNA; 2'-F C and U
T2 sequence: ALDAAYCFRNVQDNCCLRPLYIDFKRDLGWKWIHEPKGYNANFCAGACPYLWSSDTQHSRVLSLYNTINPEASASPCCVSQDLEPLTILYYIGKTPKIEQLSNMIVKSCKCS

Chain of VEGF (hVEGF) (P15692 other isoform, or with tags, fused parts or gaps): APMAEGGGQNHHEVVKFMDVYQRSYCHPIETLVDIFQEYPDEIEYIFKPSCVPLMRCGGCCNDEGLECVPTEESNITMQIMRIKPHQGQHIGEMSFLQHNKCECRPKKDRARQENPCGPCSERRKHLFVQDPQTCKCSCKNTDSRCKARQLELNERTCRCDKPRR

| Sequence | binding signal (KGF (hKGF)) | binding signal (VEGF (hVEGF)) | binding signal (TGF-beta2) |
| --- | --- | --- | --- |
| GGGAGGACGAUGCGGUUAUGGGCGUCAACACCGCUAUUACAGUUUUCGCCUCCCCCAGACGACUCGCCCGA | > 34000 fold Kd vs hTGF-beta1 | > 340000 fold Kd vs hTGF-beta1 | > 340000 fold Kd vs hTGF-beta1 |
| GGGAGGACGAUGCGGGGGUUAUUGGGCGUCAACAUCCCCGAUUCUUUUCACGUCCAGACGACUCGCCCGA | > 34000 fold Kd vs hTGF-beta1 | > 340000 fold Kd vs hTGF-beta1 | > 340000 fold Kd vs hTGF-beta1 |
